Data reported in PubChem BioAssay AID1851 (National Center for Advancing Translational Sciences (NCATS), 2009).
Screen size: about 16,000 compounds; about 4,000 (25%) were called active. Roughly 26% stayed inconclusive and do not appear here. Calls follow the shape of the dose curve; as a rule, active = well fitted curve in the direction sought with a large enough effect; inconclusive = small, poorly fitted or top-dose-only effect, or effect the other way; inactive = no such curve, though single readings can be large or run the other way. Only a sample is shown.
% is scaled to controls: 0 for no effect and ±100 for the full control effect.

What follows are molecules tested against Cytochrome P450 2C9 (Homo sapiens) (UniProt P11712) (assay: Cytochrome panel assay with activity outcomes). Conditions: recombinant CYP, pro-luciferin dealkylation, luminescence, p450-cyp2c9; series mostly up to 57.1 µM.
Sequence of Cytochrome P450 2C9 (Homo sapiens) (P11712 whole entry, looked up): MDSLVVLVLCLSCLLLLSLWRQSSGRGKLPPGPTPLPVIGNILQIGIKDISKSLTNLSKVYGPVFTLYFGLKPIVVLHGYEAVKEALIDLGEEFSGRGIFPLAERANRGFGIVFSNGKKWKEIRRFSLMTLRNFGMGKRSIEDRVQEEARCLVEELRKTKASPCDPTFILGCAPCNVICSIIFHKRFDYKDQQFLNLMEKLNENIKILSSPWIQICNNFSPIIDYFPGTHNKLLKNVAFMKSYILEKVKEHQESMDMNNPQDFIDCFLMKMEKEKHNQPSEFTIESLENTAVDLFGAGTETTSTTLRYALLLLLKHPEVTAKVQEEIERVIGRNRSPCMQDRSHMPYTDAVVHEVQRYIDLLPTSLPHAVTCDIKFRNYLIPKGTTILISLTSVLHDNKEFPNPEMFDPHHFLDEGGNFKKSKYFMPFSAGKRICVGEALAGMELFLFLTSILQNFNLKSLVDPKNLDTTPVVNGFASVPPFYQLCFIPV
O=C(CSc1nc2ccccc2[nH]1)NCCN1CCCCC1 was tested, and the AC50 was “inactive”. OCCN1CCN(CC/C=C2\c3ccccc3Sc3ccc(C(F)(F)F)cc32)CC1 was tested, and the AC50 was “inactive”. CC(C(=O)Nc1cccnc1)N1C(=O)C2C3C=CC(C3)C2C1=O (stereo unspecified) was tested, and the AC50 was “inactive”. Cc1nn(Cc2c(F)c(F)c(F)c(F)c2F)c(C)c1NC(=O)c1cccc(COc2ccccc2Cl)c1 was tested, and the AC50 was 8.91 µM (active). In the case of O=C(O)CCC(O)=C1S(=O)(=O)OCCOS1(=O)=O, the activity, negative = inhibition is reported as 8.09% [at 11.4 µM] (inactive). O=C(O)C[C@H]1OCC=C2C[N@@+]3([O-])CC[C@]45c6ccccc6N[C@@H]4[C@@H]1[C@H]2C[C@H]53 was tested, and the activity, negative = inhibition was 5.86% [at 11.4 µM] (inactive). CCCN(CCC)CCCNC(=O)c1cc2cc3ccc(OC)cc3nc2o1 was tested, and the AC50 was “inactive”. CCOc1ccc(CCNC(=O)CCCN2C(=O)c3ccccc3C2=O)cc1OCC was tested, and the AC50 was 15.8 µM (active). CC[n+]1c(P(=O)([O-])c2ccccc2)[nH]c2ccccc21 was tested, and the AC50 was “inactive”. With NCCCCCC(=O)O the AC50 was “inactive”. With Cc1cccc(NC(=O)CSc2nc3ccccc3c3nc(CCc4c(C)n[nH]c4C)nn23)c1 the AC50 was 1.26 µM (active). For C[C@@H]1/C=C\CC(=O)OC[C@H](C)C(=O)N[C@@H](Cc2ccccc2)C(=O)OC1, the activity, negative = inhibition was 10.4% [at 11.4 µM] (inactive). With CCn1c(SCC(=O)OC)nnc1C1CCCCC1 the AC50 was “inactive”. In the case of Cn1c(=O)n2n(c1=O)[C@H]1[C@H](O)[C@H]3O[C@@H]3/C(=N/OC[C@@H](O)COCc3ccco3)[C@@H]1CC2, the activity, negative = inhibition is reported as -4.5% [at 11.4 µM] (inactive). With O=C(O)c1cc2cc(Cc3cccnc3)ccc2o1 the AC50 was “inactive”. In the case of COc1ccccc1CNc1ncncc1-c1cccnc1, the activity, negative = inhibition is reported as -1.61% [at 2.29 µM] (inactive). With C=C1c2cccc(O)c2C(O)=C2C(=O)[C@@]3(O)C(O)=C(C(N)=O)C(=O)[C@@H](N(C)C)[C@@H]3[C@@H](O)[C@H]12 the AC50 was “inactive”. With CN1CCCN([C@@H](c2ccccc2)c2ccc(Cl)cc2)CC1 the AC50 was “inactive”. For Cn1c(=O)c(-c2ccc(F)cc2)nc2cncnc21, the AC50 was “inactive”. C=CCn1c(=O)c2c(nc(Br)n2Cc2ccccc2Cl)n(C)c1=O was tested, and the AC50 was 14.1 µM (active). In the case of CN(Cc1ccco1)c1ccnc(-c2ccccc2C(F)(F)F)n1, the activity, negative = inhibition is reported as -4.94% [at 2.29 µM] (inactive). With O=C(c1ccccc1)c1c[nH]c(C(=O)NCCCN2CCOCC2)c1 the AC50 was “inactive”. O[C@H](CN1CCN(c2cccc(Cl)c2)CC1)C(c1ccccc1)c1ccccc1 was tested, and the AC50 was “inactive”. Cc1cccc(OCC(=O)NNC(=O)CSc2ncc(C#N)c(N)n2)c1 was tested, and the AC50 was “inactive”. In the case of O=C(c1cccc(F)c1)N1CCC2(CC1)CCN(c1ncccn1)CC2, the AC50 is reported as 12.6 µM (active). In the case of CCCc1nc(SCC(=O)NNC(=O)C2CCCCC2)c2ccccc2n1, the AC50 is reported as “inactive”. With Cn1ncc2c(Nc3cccc(C(=O)O)c3)ncnc21 the AC50 was “inactive”. For CC(=NCC(=O)O)c1ccccc1, the activity, negative = inhibition was 2.4% [at 11.4 µM] (inactive). With CCN1CCCC1Cn1cnc2c([nH]c3ccc(C)cc32)c1=O (stereo unspecified) the AC50 was “inactive”. OC(CCCN1CCCCC1)(c1ccccc1)c1ccccc1 was tested, and the AC50 was “inactive”. In the case of CS[C@]12C(=O)C[C@]3(C)[C@@H](CC[C@@]3(O)C(=O)CO)[C@@H]1CCC1=CC(=O)CC[C@]12C, the activity, negative = inhibition is reported as 11.9% [at 11.4 µM] (inactive). CCCCCCCOC1(c2ccccc2)OC(=O)c2ccccc21 (stereo unspecified) was tested, and the AC50 was 8.91 µM (active). CN1CCC(=NNC(=O)CSCc2ccccc2)CC1 was tested, and the AC50 was “inactive”. With N#Cc1ccccc1NC(=O)Nc1cccs1 the AC50 was “inactive”. For CN(C)CCNC(=O)c1cc(Br)ccc1Cl, the AC50 was “inactive”. For COc1ccc(-c2nc3cnc(OC)nc3n(-c3ccc(OC)cc3)c2=O)cc1, the AC50 was “inactive”. For CN(CCO)Cc1ncccc1O, the activity, negative = inhibition was -2.29% [at 11.4 µM] (inactive). In the case of CCNC(=O)NC1(C(=O)Nc2ccc3c(c2)OCCO3)CCCCC1, the AC50 is reported as “inactive”. With NC(=O)[C@H]1CC2(CC(c3cccc(NC(=O)c4ccccc4)c3)=NO2)CN1C(=O)[C@H]1CCC(=O)N1 (stereo partly specified) the AC50 was “inactive”. With O=C(Nc1cccc(F)c1)Nc1ccccn1 the AC50 was 25.1 µM (active). With CCCC/C=C/C(NC(=O)c1cccs1)c1ccccc1 (stereo unspecified) the AC50 was 0.316 µM (active). For CN(C)CCn1c(C(=O)O)cc2ccccc21, the AC50 was “inactive”. For CCc1ccccc1N1C(=O)c2cccc3c(N4CCOCC4)c([N+](=O)[O-])cc(c23)C1=O, the AC50 was 15.8 µM (active). In the case of COc1ccc2nc(NCN3C(=O)c4ccccc4C3=O)sc2c1, the activity, negative = inhibition is reported as -14.8% [at 11.4 µM] (inactive). For CCN1CCN(C(=O)N[C@H](C(=O)N[C@@H]2C(=O)N3C(C(=O)O)=C(CSc4nnnn4C)CS[C@@H]23)c2ccc(O)cc2)C(=O)C1=O, the AC50 was “inactive”. For O=C(N/C(=C\c1cccnc1)C(=O)N1CCOCC1)c1cccc(Br)c1, the AC50 was “inactive”. Cc1ccc(OCCCC(=O)NCc2ccco2)cc1 was tested, and the AC50 was 14.1 µM (active). With CCCOc1ccc(OCCNC2CCCC2)cc1 the AC50 was “inactive”. For c1ccc(Nc2ncncc2-c2ccoc2)cc1, the activity, negative = inhibition was 4.61% [at 2.29 µM] (inactive). O=C(O)c1cc(=O)c2c(OCC(O)COc3cccc4oc(C(=O)O)cc(=O)c34)cccc2o1 was tested, and the AC50 was “inactive”. CC(=O)[C@@H](C)CCO[C@@]1(C)OCC[C@@H]1C was tested, and the activity, negative = inhibition was -15.7% [at 11.4 µM] (inactive). For CCOC(=O)C(=Cc1ccc(-c2ccsc2C(=O)OC)o1)C(=O)OCC, the AC50 was 1.26 µM (active). With COc1ccc(C2=Nc3cccc4cccc(c34)N2)cc1 the AC50 was “inactive”. In the case of COc1cc(/C=C2\SC(=S)N(Nc3ccccc3)C2=O)cc(OC)c1OC, the AC50 is reported as 6.31 µM (active). In the case of CC1CCN(CC(=O)N2c3ccccc3Sc3cc4ccccc4cc32)CC1, the activity, negative = inhibition is reported as -17.9% [at 11.4 µM] (inactive). With O=S(=O)(c1ccccc1)N1CCC2(CCCN(c3ncccn3)C2)CC1 the AC50 was 1 µM (active). For Cc1sc2ccccc2[n+]1CCC(=O)O, the activity, negative = inhibition was 9.02% [at 11.4 µM] (inactive). In the case of COCC(=O)N1CCC2(CC1)CCN(c1ncccn1)CC2, the AC50 is reported as “inactive”. With C=CCc1cccc(C2Nc3ccccc3C(=O)N2O)c1O (stereo unspecified) the AC50 was 5.01 µM (active). For COc1ccc(S(=O)(=O)N2CCCCCC2)cc1N(C)S(=O)(=O)c1ccc(Cl)cc1, the AC50 was 4.47 µM (active). For COc1ccc2c(c1)c(CC(=O)OCC(=O)O)c(C)n2C(=O)c1ccc(Cl)cc1, the AC50 was “inactive”. In the case of CC1(C)SC(=S)N(Cc2ccc3c(c2)OCO3)C1N(O)C(=O)NC1CCCCC1 (stereo unspecified), the AC50 is reported as 3.55 µM (active). CC(=O)[C@@]1(O)Cc2c(O)c3c(c(O)c2[C@H](O[C@H]2C[C@H](N)[C@H](O)[C@H](C)O2)C1)C(=O)c1ccccc1C3=O was tested, and the AC50 was “inactive”. Cc1noc(C)c1C(=O)N1CCC[C@@]2(CCN(Cc3ccccc3)C2)C1 was tested, and the AC50 was “inactive”. O=c1cnc2cnc(Oc3ccccc3)nc2n1Cc1cccs1 was tested, and the AC50 was 25.1 µM (active). O=C1C=C(Nc2ccc(Cl)cc2)CC(c2ccc(Cl)cc2)C1 (stereo unspecified) was tested, and the AC50 was 10 µM (active). With CCn1c(CC(C)C)n[nH]c1=S the AC50 was “inactive”. Brc1cc2c(cc1/C=N/Nc1nc(N3CCCC3)nc(N3CCOCC3)n1)OCO2 was tested, and the AC50 was 7.08 µM (active). For COCCn1c(=O)c(-c2cc(F)cc(F)c2)nc2cnc(N3CCNCC3)nc21, the AC50 was 1.26 µM (active). For Cc1noc(NS(=O)(=O)c2ccc(N)cc2)c1C, the AC50 was “inactive”. In the case of CCNc1ncc2nc(C)c(=O)n(C3CC3)c2n1, the AC50 is reported as “inactive”. In the case of COc1cccc(Cn2c(=O)cnc3cnc(N(C)C)nc32)c1, the AC50 is reported as 12.6 µM (active). With Cc1cc2cc3c(C)cc(=O)oc3c(C)c2o1 the AC50 was “inactive”. With O=C(CSc1nnc2c3ccccc3c3ccccc3c2n1)Nc1ccccc1 the AC50 was 2.51 µM (active). For CN(C)c1nc(-c2ccoc2)nc2ccccc12, the activity, negative = inhibition was 21.3% [at 2.29 µM] (inactive). In the case of CCNc1ncc2nc(C)c(=O)n(Cc3ccc(F)cc3)c2n1, the AC50 is reported as “inactive”. For COc1ccc(/C=N/NC(=S)NC2CCS(=O)(=O)C2)cc1OC (stereo unspecified), the AC50 was “inactive”. In the case of c1ccc(CNc2ccnc(-c3ccc4c(c3)OCO4)n2)cc1, the activity, negative = inhibition is reported as -0.997% [at 2.29 µM] (inactive). CN1CCN(c2ncnc3ccc(-c4ccc(C(=O)N(C)C)cc4)cc23)CC1 was tested, and the activity, negative = inhibition was 17.4% [at 2.29 µM] (inactive). With O=C(c1ccc2c(c1)N(Cc1ccc(F)cc1)C(=O)CS2)N1CCOCC1 the AC50 was 17.8 µM (active). With CN(C)C(=O)c1ccc(-c2nccc(NCc3cccs3)n2)cc1 the activity, negative = inhibition was 10.6% [at 2.29 µM] (inactive). With Cn1cc(-c2nc3cnc(Oc4ccccc4)nc3n(C)c2=O)c2ccccc21 the AC50 was “inactive”. With Cc1nn(C)c(C(=O)NNC(=S)Nc2ccc(Cl)cc2)c1[N+](=O)[O-] the AC50 was 6.31 µM (active). With C[N+]1(NCC[N@@+]2(C)CCc3ccccc3C2)CCCCC1 the activity, negative = inhibition was 5.5% [at 11.4 µM] (inactive). In the case of FC(F)(F)c1cnc(N2CCC(=NOCc3ccc(Cl)cc3)CC2)c(Cl)c1, the AC50 is reported as “inactive”. In the case of Cc1cc(=O)n2c3ccccc3n(CC(O)CN3CCCCC3)c2c1C#N (stereo unspecified), the AC50 is reported as “inactive”. For NC(=O)OCC(COC(N)=O)c1ccccc1, the AC50 was “inactive”. With COc1ccc(-c2ccc(/C=C3\C(=O)N(c4ccccc4)N=C3c3ccccc3)o2)c([N+](=O)[O-])c1 the AC50 was 2.51 µM (active). In the case of O=[N+]([O-])c1ccc2nc(-c3ccccc3)n(OCc3ccc(Cl)cc3)c2c1, the AC50 is reported as 4.47 µM (active). In the case of CC(C)CO[C@H](c1ccc2c(c1)OCO2)[C@H](C)Br, the AC50 is reported as 2 µM (active). With CCCc1cc(=O)[nH]c(=S)[nH]1 the AC50 was “inactive”. In the case of CC(=O)N1CCN(C(=O)CC2OC(=O)c3ccccc32)CC1 (stereo unspecified), the AC50 is reported as 15.8 µM (active). For O=C1C(Cl)=C(Nc2ccc(S(=O)(=O)Nc3ccccn3)cc2)C(=O)c2ccccc21, the AC50 was 2 µM (active). For O=C(COc1ccc2ccccc2c1)Nc1ccc(Cc2ccncc2)cc1, the AC50 was 0.316 µM (active). CC1(C)CCC=[N+]1[O-] was tested, and the AC50 was “inactive”. With CC(C)(C)N1C(=O)[C@H]2[C@H]3[C@H](O)[C@H](O)C/C(=N/NC(=O)OCc4ccccc4)[C@@H]3CC[C@@H]2C1=O the activity, negative = inhibition was 29.2% [at 11.4 µM] (inactive).
